# The campaign covered roughly 5,500 compounds. About 2,000 (36%) were called active. Roughly 18% stayed inconclusive and do not appear here. No stated cut-off is given here; in the data, active means normalized growth mostly below about 0.91 (no sharp cut-off); inconclusive means no clear call, values can overlap the other calls; inactive means mostly above about 0.92. The list shows a part of the results.
# Test: chemical genetic growth profiling, strain panel (AID 1159580);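 further: tested at 20 µM; growth read once vehicle control cultures reached saturation at 30 °C; 1 = growth at the plate median or of vehicle wells; lower values mean less growth of the strain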
# Conditions: growth OD
compound,measurement,setting,value
COc1c(OC)c2occc2c2oc(=O)ccc12,normalized growth,"S. cerevisiae deletion strains, locus YJR066W, strain TOR1, hits give low values",0.929 (inactive)
same,normalized growth,"S. cerevisiae deletion strains, locus YKL009W, strain mrt4, hits give low values",0.957 (inactive)
same,normalized growth,"S. cerevisiae deletion strains, locus YKL068W, hits give low values",0.978 (inactive)
same,normalized growth,"S. cerevisiae deletion strains, locus YKL085W, strain MDH1 (second series), hits give low values",0.97 (inactive)
same,normalized growth,"S. cerevisiae deletion strains, locus YKL085W, strain MDH1, hits give low values",0.97 (inactive)
same,normalized growth,"S. cerevisiae deletion strains, locus YKL160W, strain elf1, hits give low values",0.942 (inactive)
same,normalized growth,"S. cerevisiae deletion strains, locus YKL190W, strain CNB1, hits give low values",0.965 (inactive)
same,normalized growth,"S. cerevisiae deletion strains, locus YKR001C, strain vps1, hits give low values",0.644 (active)
same,normalized growth,"S. cerevisiae deletion strains, locus YKR026C, strain gcn3, hits give low values",0.967 (inactive)
same,normalized growth,"S. cerevisiae deletion strains, locus YKR091W, strain srl3, hits give low values",0.985 (inactive)
same,normalized growth,"S. cerevisiae deletion strains, locus YLL001W, strain dnm1, hits give low values",0.993 (inactive)
same,normalized growth,"S. cerevisiae deletion strains, locus YLL026W, hits give low values",0.991 (inactive)
same,normalized growth,"S. cerevisiae deletion strains, locus YLL041C, strain sdh2, hits give low values",0.975 (inactive)
same,normalized growth,"S. cerevisiae deletion strains, locus YLR027C, strain aat2, hits give low values",0.964 (inactive)
same,normalized growth,"S. cerevisiae deletion strains, locus YLR039C, strain RIC1, hits give low values",0.68 (inactive)
same,normalized growth,"S. cerevisiae deletion strains, locus YLR058C, strain SHM2, hits give low values",0.96 (inactive)
same,normalized growth,"S. cerevisiae deletion strains, locus YLR102C, strain apc9, hits give low values",0.983 (inactive)
same,normalized growth,"S. cerevisiae deletion strains, locus YLR113W, strain HOG1, hits give low values",0.958 (inactive)
same,normalized growth,"S. cerevisiae deletion strains, locus YLR221C, strain rsa3, hits give low values",0.952 (inactive)
same,normalized growth,"S. cerevisiae deletion strains, locus YLR258W, strain gsy2, hits give low values",0.988 (inactive)
same,normalized growth,"S. cerevisiae deletion strains, locus YLR262C, strain YPT6 (second series), hits give low values",0.939 (inactive)
same,normalized growth,"S. cerevisiae deletion strains, locus YLR262C, strain YPT6, hits give low values",0.79 (inactive)
same,normalized growth,"S. cerevisiae deletion strains, locus YLR268W, strain sec22, hits give low values",0.927 (inactive)
same,normalized growth,"S. cerevisiae deletion strains, locus YLR320W, strain mms22, hits give low values",0.895 (inactive)
same,normalized growth,"S. cerevisiae deletion strains, locus YLR330W, strain CHS5, hits give low values",0.939 (inactive)
same,normalized growth,"S. cerevisiae deletion strains, locus YLR342W, strain FKS1 (second series), hits give low values",0.95 (inactive)
same,normalized growth,"S. cerevisiae deletion strains, locus YLR342W, strain FKS1, hits give low values",0.992 (inactive)
same,normalized growth,"S. cerevisiae deletion strains, locus YLR357W, strain rsc2, hits give low values",1.01 (inactive)
same,normalized growth,"S. cerevisiae deletion strains, locus YLR370C, strain arc18, hits give low values",0.982 (inactive)
same,normalized growth,"S. cerevisiae deletion strains, locus YLR371W, strain rom2, hits give low values",0.816 (active)
same,normalized growth,"S. cerevisiae deletion strains, locus YLR384C, strain iki3, hits give low values",0.991 (inactive)
same,normalized growth,"S. cerevisiae deletion strains, locus YLR418C, strain cdc73, hits give low values",0.754 (active)
same,normalized growth,"S. cerevisiae deletion strains, locus YML016C, strain PPZ1, hits give low values",0.936 (inactive)
same,normalized growth,"S. cerevisiae deletion strains, locus YML032C, strain rad52, hits give low values",0.915 (inactive)
same,normalized growth,"S. cerevisiae deletion strains, locus YML120C, strain ndi1, hits give low values",0.948 (inactive)
same,normalized growth,"S. cerevisiae deletion strains, locus YML124C, strain tub3, hits give low values",0.968 (inactive)
same,normalized growth,"S. cerevisiae deletion strains, locus YMR058W, strain fet3, hits give low values",0.971 (inactive)
same,normalized growth,"S. cerevisiae deletion strains, locus YMR078C, strain ctf18, hits give low values",0.955 (inactive)
same,normalized growth,"S. cerevisiae deletion strains, locus YMR125W, strain sto1, hits give low values",1.01 (inactive)
same,normalized growth,"S. cerevisiae deletion strains, locus YMR129W, hits give low values",0.986 (inactive)
same,normalized growth,"S. cerevisiae deletion strains, locus YMR205C, strain PFK2, hits give low values",0.987 (inactive)
same,normalized growth,"S. cerevisiae deletion strains, locus YMR223W, strain ubp8, hits give low values",0.933 (inactive)
same,normalized growth,"S. cerevisiae deletion strains, locus YMR231W, strain pep5, hits give low values",0.987 (inactive)
same,normalized growth,"S. cerevisiae deletion strains, locus YMR263W, strain SAP30, hits give low values",0.916 (inactive)
same,normalized growth,"S. cerevisiae deletion strains, locus YMR307W, strain GAS1, hits give low values",0.816 (inactive)
same,normalized growth,"S. cerevisiae deletion strains, locus YNL067W, strain RPL9B, hits give low values",0.941 (inactive)
same,normalized growth,"S. cerevisiae deletion strains, locus YNL071W, strain lat1, hits give low values",0.929 (inactive)
same,normalized growth,"S. cerevisiae deletion strains, locus YNL183C, strain NPR1, hits give low values",0.921 (inactive)
same,normalized growth,"S. cerevisiae deletion strains, locus YNL209W, strain ssb2, hits give low values",0.976 (inactive)
same,normalized growth,"S. cerevisiae deletion strains, locus YNL233W, strain BNI4, hits give low values",0.872 (inactive)
same,normalized growth,"S. cerevisiae deletion strains, locus YNL248C, strain rpa49, hits give low values",0.906 (inactive)
same,normalized growth,"S. cerevisiae deletion strains, locus YNL250W, strain rad50, hits give low values",0.989 (inactive)
same,normalized growth,"S. cerevisiae deletion strains, locus YNL271C, strain bni1, hits give low values",0.965 (inactive)
same,normalized growth,"S. cerevisiae deletion strains, locus YNL298W, strain CLA4, hits give low values",0.95 (inactive)
same,normalized growth,"S. cerevisiae deletion strains, locus YNL307C, strain MCK1, hits give low values",0.859 (active)
same,normalized growth,"S. cerevisiae deletion strains, locus YNL322C, strain KRE1 (second series), hits give low values",0.986 (inactive)
same,normalized growth,"S. cerevisiae deletion strains, locus YNL322C, strain KRE1, hits give low values",0.973 (inactive)
same,normalized growth,"S. cerevisiae deletion strains, locus YNR049C, strain mso1, hits give low values",0.985 (inactive)
same,normalized growth,"S. cerevisiae deletion strains, locus YNR052C, strain pop2, hits give low values",0.948 (inactive)
same,normalized growth,"S. cerevisiae deletion strains, locus YOL012C, strain htz1",0.5 (inactive)
same,normalized growth,"S. cerevisiae deletion strains, locus YOL147C, strain pex11, hits give low values",0.958 (inactive)
same,normalized growth,"S. cerevisiae deletion strains, locus YOR001W, strain rrp6, hits give low values",0.936 (inactive)
same,normalized growth,"S. cerevisiae deletion strains, locus YOR061W, strain CKA2, hits give low values",0.962 (inactive)
same,normalized growth,"S. cerevisiae deletion strains, locus YOR069W, strain VPS5, hits give low values",0.968 (inactive)
same,normalized growth,"S. cerevisiae deletion strains, locus YOR070C, strain gyp1, hits give low values",0.977 (inactive)
same,normalized growth,"S. cerevisiae deletion strains, locus YOR080W, strain dia2, hits give low values",0.98 (inactive)
same,normalized growth,"S. cerevisiae deletion strains, locus YOR083W, strain WHI5, hits give low values",0.908 (inactive)
same,normalized growth,"S. cerevisiae deletion strains, locus YOR106W, strain vam3, hits give low values",0.946 (inactive)
same,normalized growth,"S. cerevisiae deletion strains, locus YOR136W, strain idh2, hits give low values",0.995 (inactive)
same,normalized growth,"S. cerevisiae deletion strains, locus YOR144C, strain elg1, hits give low values",0.954 (inactive)
same,normalized growth,"S. cerevisiae deletion strains, locus YOR184W, strain ser1, hits give low values",0.859 (active)
same,normalized growth,"S. cerevisiae deletion strains, locus YOR231W, strain MKK1, hits give low values",0.956 (inactive)
same,normalized growth,"S. cerevisiae deletion strains, locus YOR265W, strain rbl2, hits give low values",0.985 (inactive)
same,normalized growth,"S. cerevisiae deletion strains, locus YOR270C, strain vph1, hits give low values",0.857 (inactive)
same,normalized growth,"S. cerevisiae deletion strains, locus YOR290C, strain snf2, hits give low values",0.944 (inactive)
same,normalized growth,"S. cerevisiae deletion strains, locus YOR316C, strain cot1, hits give low values",0.985 (inactive)
same,normalized growth,"S. cerevisiae deletion strains, locus YPL051W, strain arl3, hits give low values",0.933 (inactive)
same,normalized growth,"S. cerevisiae deletion strains, locus YPL055C, strain LGE1, hits give low values",0.87 (inactive)
same,normalized growth,"S. cerevisiae deletion strains, locus YPL078C, strain atp4, hits give low values",0.932 (inactive)
same,normalized growth,"S. cerevisiae deletion strains, locus YPL106C, strain sse1, hits give low values",0.94 (inactive)
same,normalized growth,"S. cerevisiae deletion strains, locus YPL240C, strain hsp82, hits give low values",0.958 (inactive)
same,normalized growth,"S. cerevisiae deletion strains, locus YPL241C, strain CIN2, hits give low values",0.941 (inactive)
same,normalized growth,"S. cerevisiae deletion strains, locus YPL256C, strain CLN2, hits give low values",0.973 (inactive)
same,normalized growth,"S. cerevisiae deletion strains, locus YPR119W, strain clb2, hits give low values",0.98 (inactive)
same,normalized growth,"S. cerevisiae deletion strains, locus YPR141C, strain kar3, hits give low values",0.985 (inactive)
same,normalized growth,"S. cerevisiae deletion strains, locus YPR163C, strain tif3, hits give low values",0.917 (inactive)
same,normalized growth,"S. cerevisiae deletion strains, locus YPR167C, strain met16, hits give low values",0.96 (inactive)
same,normalized growth,"S. cerevisiae deletion strains, strain wtn01, hits give low values",0.957 (inactive)
same,normalized growth,"S. cerevisiae strains, strain wild type, hits give low values",0.967 (inactive)
